Experimental data published in PubChem BioAssay (NCATS).
Records with an inconclusive call do not appear. Calls of active or inactive are those of the source. Unless noted, how the calls were made is not given here.

How the values were obtained:
[1] = qHTS profiling of the MIPE4 collection as inhibitors of Plasmodium falciparum (3D7) proliferation (AID 743344);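 further: scaled between DMSO vehicle wells and 0.29 µM artemisinin as full inhibition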; conditions: P. falciparum 3D7 in erythrocytes, SYBR Green DNA fluorescence, 72 h; at 28.5 µM unless noted
Method in brief: (§1)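 Parasite DNA was quantified by SYBR Green I fluorescence (ex 485, em 535 nm) after overnight lysis in saponin/Triton buffer at room temperature. Cultures at 0.3% parasitemia and 2.5% hematocrit were first exposed to compound for 72 h at 37 C; signals were normalised to artemisinin (0.29 uM) and vehicle wells.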

[2] = qHTS profiling of the MIPE4 collection as inhibitors of Plasmodium falciparum (DD2) proliferation (AID 743345); conditions: P. falciparum Dd2 in erythrocytes, SYBR Green DNA, 72 h; at 28.5 µM unless noted
Method in brief: as §1

[3] = qHTS profiling of the MIPE4 collection as inhibitors of Plasmodium falciparum (DD2) proliferation (Rep 2) (AID 743346); conditions: P. falciparum Dd2 in erythrocytes, SYBR Green DNA, 72 h; at 28.5 µM unless noted
Method in brief: as §1

[4] = qHTS profiling of the MIPE4 collection as inhibitors of Plasmodium falciparum (HB3) proliferation (AID 743347);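 further: plate controls were DMSO vehicle wells for no effect and artemisinin wells for full effect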; conditions: P. falciparum HB3 in erythrocytes, SYBR Green DNA, 72 h; at 28.5 µM unless noted
Method in brief: as §1

[5] = High-throughput drug toxicity screening in the BPDCN cell line Cal-1 (AID 1224825); conditions: Cal-1 BPDCN cell viability, qHTS; at 45.8 µM (top of the series) unless noted;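 further: cells exposed to compounds for 48 h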
Method in brief: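 Viability of the BPDCN line Cal-1 is measured as ATP-based luminescence (CellTiter-Glo) following 48 h incubation with compounds. Percent activity uses DMSO-treated wells as 100% and 9.2 uM bortezomib as 0%.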

[6] = qHTS assay for measurement of the activity of small molecule inhibitors on Zika virus induced Caspase-3 activity in human iPSC derived neural progenitor cells (hNPCs) (AID 1224857; active means well fitted curve in the direction sought with a large enough effect; an effect the other way counts as inactive or inconclusive; further: % of control where 0% means no effect; nearly all actives have a fitted effect of over 65% in size); conditions: hNPCs ZIKV-induced caspase-3/7, Caspase-Glo luminescence, 6 h; series mostly up to 45.7 µM
Method in brief: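 hNPCs seeded 350 cells/well, cultured 16–20 h; compounds added 1 h before ZIKV (2 FFU/cell), 37 C 6 h. Caspase-Glo 3/7 luminescence after 30 min RT; % inhibition from induction scaled to uninfected (0%) and infected (100%) wells.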

[7] = qHTS assay for measurement of the activity of small molecule inhibitors on Zika virus induced Caspase-3 activity in human astrocytoma cells (AID 1224859; active means well fitted curve in the direction sought with a large enough effect; an effect the other way counts as inactive or inconclusive;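 further: plate controls were ZIKV-infected untreated cells for no effect and uninfected cells for full effect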); conditions: SNB-19 ZIKV-induced caspase-3/7, luminescence, 6 h; series mostly up to 45.7 µM
Method in brief: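 Luminescence read-out (Caspase-Glo 3/7, 30 min RT) of caspase activity in SNB-19 cells infected 6 h with ZIKV, 2 FFU/cell, after 1 h compound pretreatment; % inhibition from induction normalised to uninfected (0%) and infected (100%) wells.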

[8] = qHTS Screen of the MIPE 4.0 Collection Against Ewings Sarcoma (RDES) (AID 1259252; active means well fitted curve in the direction sought with a large enough effect; an effect the other way counts as inactive or inconclusive; further: potency means the concentration at half of the fitted maximal effect; nearly all actives have a fitted effect of over 35% in size); conditions: RD-ES Ewing sarcoma viability, CellTiter-Glo, 48 h; series mostly up to 45.8 µM
Method in brief: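 Measured: ATP luminescence (CellTiter-Glo) 10 min after reagent addition, following 48 h drug treatment. Relative luciferase units converted to percent activity, with no-cell wells as full and DMSO wells as zero inhibition.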

[9] = qHTS Assay for Identifying Gametocytocidal Compounds (AID 743244; active means well fitted curve in the direction sought with a large enough effect; an effect the other way counts as inactive or inconclusive;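 further: on the % scale 0 is the no-effect control and ±100 the full control effect; actives lower the fluorescent signal which means gametocytes are killed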); conditions: P. falciparum 3D7 stage III-V gametocytes, alamarBlue, 72 h; max response: stronger effect = lower value
Method in brief: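 P. falciparum 3D7 stage III–V gametocytes (20,000 cells/well) were exposed to compounds for 72 h at 37 °C, 5% CO2. AlamarBlue was then added for 24 h; decreased resorufin fluorescence (Ex 525/Em 598 nm) indicated loss of viability.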

[10] = qHTS profiling for inhibitors of Plasmodium falciparum (3D7) proliferation (AID 743322);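 further: infected erythrocytes exposed to compound for 72 h before lysis; 100% = DMSO vehicle wells and 0% = 0.29 µM artemisinin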; conditions: P. falciparum 3D7 proliferation; at 28.7 µM (top of the series) unless noted
Method in brief: as §1

[11] = qHTS profiling for inhibitors of Plasmodium falciparum (DD2) proliferation (AID 743323); conditions: lower = more inhibition; at 28.7 µM (top of the series) unless noted
Method in brief: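 SYBR Green fluorescence (ex 485, em 535 nm) of lysed cultures gives parasite DNA content; wells normalized to artemisinin (0.29 uM) and DMSO controls. Infected red cells: 0.3% parasitemia, 2.5% hematocrit, 72 h, 37 C.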

[12] = qHTS profiling for inhibitors of Plasmodium falciparum (HB3) proliferation (AID 743324; active means well fitted curve in the direction sought with a large enough effect; an effect the other way counts as inactive or inconclusive;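 further: 100% = DMSO vehicle wells and 0% = artemisinin-treated control wells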); conditions: Plasmodium falciparum HB3 blood-stage proliferation; at 28.7 µM (top of the series) unless noted
Method in brief: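 SYBR Green fluorescence (485 ex/535 em) of lysed cultures, incubated overnight at room temperature in the dark, quantifies parasite DNA. Infected erythrocytes at 0.3% parasitemia and 2.5% hematocrit were exposed 72 h; values normalized to DMSO and 0.29 uM artemisinin controls.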

| Compound | parasite growth, % of DMSO control [1] [%] | parasite growth remaining, % of DMSO control (lower = more inhibition) [2] [%] | parasite growth, % of control (lower = inhibition) [3] [%] | growth, % of control [4] [%] | viability (% of control) [5] [%] | Potency [6] | Potency [7] | Potency [8] | max response [9] | remaining parasite growth % (stronger effect = lower value) [10] [%] | activity, percent of control [11] [%] | remaining proliferation (% of control), lower = more inhibition [12] [%] |
| --- | --- | --- | --- | --- | --- | --- | --- | --- | --- | --- | --- | --- |
| O=C(CC12CC3CC(CC(C3)C1)C2)Nc1cccc2nc(NCCNCCO)ccc12 | 4.99 | 13.2 | 15.5 | 4.24 | 5.92 | inactive | inactive | 14.8 µM (active) |  |  |  |  |
| CNc1nc(-c2ccc3c(N)n[nH]c3c2)cc(N2C[C@@H](C(=O)NC3CCCCC3)CC[C@@H]2C)n1 | 5.06 | 8.54 | 11.4 | 4.91 | 18.1 | inactive | inactive | 6.62 µM (active) |  |  |  |  |
| N#CC1(c2cccc(C(=O)Nc3cc(Oc4ccc5nc(NC(=O)C6CC6)sc5n4)ccc3F)c2Cl)CC1 | 14.7 |  | 30.3 | 9.87 | 43.3 | inactive | inactive | 16.6 µM (active) |  |  |  |  |
| CNC(=O)c1cc(COc2nnc(Nc3ccc(Cl)cc3)c3ccoc23)ccn1 | 40.5 |  | 52.9 | 48.2 | 92.9 |  | inactive |  | 13% (inactive) | 54.7 | 68.5 | 28.7 |
